From PubChem
Most compounds without a hit are left out; they make up all but 4% or so of the library.
D1 antagonist: Antagonist of Human D 1 Dopamine Receptor: qHTS; D(1A) dopamine receptor (Homo sapiens), P21728; HEK293 TREx D1 cells, calcium flux, dopamine EC80; hits give low values; activity change, negative = inhibition, % at 10 µM; 3.2% of 360,000 active; AID 504652, 2011; in the data active = activity change below about -30%
Target sequence (P21728 whole entry, looked up): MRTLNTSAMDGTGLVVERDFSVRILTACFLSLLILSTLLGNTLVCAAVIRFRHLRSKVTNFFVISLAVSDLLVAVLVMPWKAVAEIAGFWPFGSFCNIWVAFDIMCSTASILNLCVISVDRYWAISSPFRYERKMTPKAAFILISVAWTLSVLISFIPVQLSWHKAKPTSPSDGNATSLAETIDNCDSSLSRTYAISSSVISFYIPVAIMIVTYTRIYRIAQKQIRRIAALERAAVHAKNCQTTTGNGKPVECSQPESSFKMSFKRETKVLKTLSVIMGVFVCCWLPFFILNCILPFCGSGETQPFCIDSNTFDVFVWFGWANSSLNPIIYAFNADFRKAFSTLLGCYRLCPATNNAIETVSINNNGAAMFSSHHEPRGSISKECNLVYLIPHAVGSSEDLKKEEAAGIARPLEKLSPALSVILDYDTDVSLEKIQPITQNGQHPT
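Inducible Hek293 Trex D1 cells (tetracycline, overnight, 30 C). Calcium dye 30–90 min RT. Antagonist mode: EC80 dopamine added after 180 s compound read.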
Glioma ERSR ind: qHTS for Inducers of the Endoplasmic Reticulum Stress Response (ERSR) in Human Glioma: qHTS. U87-MG GRP78 promoter luciferase reporter, 16 h. Potency, µM, most hits filed as activators. 0.02% of 420,000 active; active = well fitted activation curve with a large enough effect; also: series mostly up to about 76 µM; nearly all actives have a fitted effect of over 35% in size
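ERSR induction read as luciferase luminescence (Bright-Glo, 10 min at room temperature) in stably transfected human U87-MG glioma cells exposed to compounds for 16 h, using GRP78 as sensor.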
D1 agonist: Allosteric Agonists of the Human D1 Dopamine Receptor: qHTS; AID 504660, 2011; 1% of 360,000 active; activation, % at 2 µM; HEK293 T-REx D1 cells, calcium flux, agonist mode
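Agonism was scored from calcium flux recorded over 180 s (1 read/s) after pintool compound addition, following a 10-cycle baseline. Cells were inducible force-coupled HEK293 TREx D1, plated overnight at 30 C and loaded with no-wash calcium dye.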
D1 PAM: Potentiators of Human D1 Dopamine Receptor: qHTS | HEK293 TREx D1 cells, calcium flux, dopamine EC20 potentiation | 0.036% of 360,000 active | potentiation, % at 10 µM | AID 504651, 2011; in the data active = potentiation above about 30%
TRHR PAM: qHTS for Small Molecule Agonists and Allosteric Enhancers of Human TRH Receptor: Primary Screen for Enhancers; AID 493056, 2011; Thyrotropin-releasing hormone receptor (Homo sapiens), P34981; 0.66% of 360,000 active; enhancement, % at 2 µM; TRHR cells, fluo-8 calcium fluorescence, EC20 TRH enhancement; in the data active = enhancement above about 30%
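Enhancer read-out: after compound pinning and an initial kinetic agonist-mode read, an EC20 of TRH (10 nM final) was injected and fluo-8 calcium signal (Ex 480/Em 530) followed at 1 s/cycle for 100 cycles in TRHR-expressing cells.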
TRHR agonist: qHTS for Small Molecule Agonists and Allosteric Enhancers of Human TRH Receptor: Primary Screen for Agonists. Thyrotropin-releasing hormone receptor (Homo sapiens), P34981. TRHR cells, calcium flux fluo-8, FDSS agonist mode. activation, % at 2 µM. 0.18% of 360,000 active. AID 493084, 2011
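In this calcium-flux screen, cells bearing human TRHR are dye-loaded with fluo-8, baselined for 10 cycles, then exposed to library compounds; positive kinetic calcium responses during the agonist phase mark hits, with TRH as control.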
Of the large screens only hits and unclear results are named; the others gave an inactive call. Rule as the data show it, unless noted: active = activation above about 30%; inactive = the rest.

COC(=O)C1=C(C)NC(C)=C(C(=O)OCCN(C)Cc2ccccc2)C1c1cccc([N+](=O)[O-])c1 (stereo not given)	D1 antagonist -35
COc1ccc(C(=O)NCc2nnc(SCC(=O)NCCc3ccccc3)o2)cc1	TRHR PAM 36
Cc1ccc(S(=O)(=O)Nc2ccc(S(=O)(=O)Nc3nccs3)cc2)c([N+](=O)[O-])c1	TRHR PAM 58
CCCNC(=O)c1cnn2c(C(F)F)cc(-c3ccccc3)nc12	TRHR PAM 30.2
Cn1c(SCc2ccccc2)nc2c1c(=O)[nH]c(=O)n2C	D1 antagonist -35
Cc1ccc(NC(=O)COC(=O)c2ccccc2OCC(=O)Nc2ccc(Br)cc2)c(C)c1	none (no result: D1 antagonist, D1 agonist, D1 PAM, TRHR PAM, TRHR agonist)
COc1ccc(NS(=O)(=O)c2ccc3c(c2)NC(=O)CCS3)cc1Cl	D1 antagonist -39
COc1ccc(OCc2nc3ccc(S(=O)(=O)Nc4ccccc4Cl)cc3[nH]2)cc1	D1 antagonist -57
CO/N=C\CC(=O)Nc1ccc(Cl)c(Cl)c1	D1 antagonist -30
Cc1cc(NC(=O)CN2CCN(Cc3ccccc3)CC2)nc2c1c(=O)oc1ccccc12	none (no result: Glioma ERSR ind)
CC(=O)Nc1sc(C)c(C)c1C(=O)OCCOc1ccccc1	none
Clc1ccc(CSc2nnc(-c3c[nH]c4ccccc34)o2)cc1	none
Fc1cccc(NC(=S)NC2CCCCCCC2)c1	none
O=C(NNC(=S)NC(=O)c1cccc([N+](=O)[O-])c1)c1ccc(O)cc1	none
COc1ccc(-n2cc(CNC3CCC(O)CC3)c(-c3cccc(F)c3)n2)cc1 (stereo not given)	D1 agonist 36
CC(=O)SCC(CC(=O)c1ccc(C)cc1)C(=O)O (stereo not given)	none (no result: D1 antagonist, D1 agonist, D1 PAM, TRHR PAM, TRHR agonist)
c1cn(-c2ccnc(-c3ccc4c(c3)OCO4)n2)cn1	none (no result: D1 antagonist, D1 agonist, D1 PAM, TRHR PAM, TRHR agonist)
CCn1cc(S(=O)(=O)N2CCN(Cc3cccc(Cl)c3)CC2)cn1	none (no result: D1 antagonist)
CCN1CCN(c2cc(=O)n(Cc3ccc(F)cc3)c(=O)[nH]2)CC1	none
COc1ccc(OC)c(C2=C/C(=C/c3ccccn3)C(=O)O2)c1	D1 antagonist -56, D1 agonist 189
O=C(O)c1cc(O)c(O)c(O)c1	none (no result: D1 antagonist, D1 agonist, D1 PAM, TRHR PAM, TRHR agonist)
CCOCCCNC(=O)C1CCN(C(=O)c2cc3sccc3n2C)CC1	D1 antagonist -83.6
CN(C1CCCCC1)S(=O)(=O)CCNC(=O)c1ccccc1	D1 antagonist -66.9
Cc1cc(NS(=O)(=O)c2ccc(NC(=O)c3ccc(F)cc3)cc2)nc(C)n1	none (no result: D1 antagonist, D1 agonist, D1 PAM, TRHR PAM, TRHR agonist)
COc1ccc(NS(=O)(=O)c2cc(-c3onc(C)c3C)ccc2C)c(OC)c1	none
CCCCC1CCC(C(=O)N2CC(=O)Nc3ccc(Cl)cc3C2c2ccc(F)cc2)CC1 (stereo not given)	none
Cc1ccc(C(=O)NN2C(=O)c3ccc(S(=O)(=O)c4ccc(C(=O)O)cc4)cc3C2=O)cc1	D1 antagonist -43
CCNC(=O)C1CC(=O)N(CC)C(=Nc2cc(Cl)c(O)c(Cl)c2)S1 (stereo not given)	none
O=C1CN(C(=O)COC(=O)c2cccs2)c2ccccc2N1	D1 antagonist -30
COCc1c(C(=O)NC2CCCCCC2)cnn1-c1nccc(-c2cc(C)sc2C)n1	none (no result: D1 antagonist, D1 agonist, D1 PAM, TRHR PAM, TRHR agonist)
O=C(Nc1ccc(Cl)cc1)c1ccc2nsnc2c1	D1 antagonist -46.9
Cc1ccc(S(=O)(=O)Nc2nc3ccccc3nc2Nc2cccc(S(=O)(=O)N3CCCC3)c2)cc1	D1 antagonist -39
CC(=O)OCC(=O)Nc1ccc(SC(F)F)cc1	none
CCCCCc1ccc(OCCC[n+]2ccccc2)c(CCCCC)c1	D1 agonist 159
Cc1ccc(-c2nnc(NC(=O)c3ccco3)s2)cc1	none
COc1cccc(CNC(=O)c2ccc3c(c2)c(C)c(C)n3Cc2ccccc2)c1	D1 antagonist -33
CCN(CC)C(=O)CSc1nc(-c2ccccc2F)nc2c1Cc1c(CO)cnc(C)c1O2	none
CCCCn1c(SCC(=O)c2ccc3c(c2)OCCO3)nnc1-c1ccoc1C	none
C/C(=N\NC(N)=O)c1ccc(-n2ccnc2)cc1	D1 antagonist -43.8
S=C(NCc1ccc(Cl)cc1)Nc1ccncc1	D1 antagonist -43
COc1ccc(/C=C/c2nc(C#N)c(NCCN(C)C)o2)cc1OC	D1 antagonist -30
CC(=O)N1c2ccc(S(=O)(=O)NCc3ccc(Cl)cc3)cc2CC1C (stereo not given)	D1 antagonist -32
Cc1n[nH]c(C)c1CCN(C)C(=O)C1CCC(=O)N(CC2CCCCC2)C1 (stereo not given)	none
CCCn1c(/C=C/c2ccco2)nc2ccccc21	none
COc1ccccc1CNc1ccc(CNc2ncn[nH]2)cc1	none
COc1cc(C(=S)N2CCN(C)CC2)ccc1OCC(=O)NCc1ccccc1	none
O=C(O)CCC(=O)N1CCN(Cc2ccc3c(c2)OCO3)CC1	TRHR PAM 31
O=C(O)c1c(Cl)c(Cl)c(Cl)c(Cl)c1C(=O)N1CCOCC1	D1 antagonist -35.5
Cc1ccc(CNC(=O)CNC(=S)N(Cc2ccccc2)Cc2ccccc2F)cc1	D1 antagonist -30.4
Cc1ccc(CCNC(=O)c2ccc(Cn3c(=O)c4cccn4c4cccnc43)cc2)cc1	none
Cc1c(NC(=O)CSc2nnnn2-c2ccc(O)cc2)c(=O)n(-c2ccccc2)n1C	D1 antagonist -47
O=C(Cc1csc(-c2ccc(Cl)cc2)n1)Nc1cccc(S(=O)(=O)NC2=NCCC2)c1	none
CCCCn1c(N)c(Br)c(=O)[nH]c1=O	none
COc1cc2cc(Oc3ccc4ccc(=O)oc4c3)c(=O)oc2cc1OC(=O)/C=C/c1ccccc1	D1 antagonist -62
